Experiment [1] has as its system Plasmodium falciparum Sir2 (PF13_0152, Sir2A). Description: Plasmodium falciparum Sir2A binding compounds – biochemical, small-molecule microarray, 635 nm fluorescence, primary screen (AID 1098).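 Also: score merges spot fluorescence intensity with its signal-to-noise ratio.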 The following applies: fluorescence 635 nm, higher = more signal.
Experiment [2] in a line: probe aDKK1 binding to arrayed compounds – biochemical, biotinylated probe, 635/667 nm fluorescence, primary screen (AID 1099).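 Also: score merges 667nm spot fluorescence with signal to noise across triplicate slides; reference of the scale not given here.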 The note with it: small-molecule microarray, higher = more signal.
The nature of experiment [3]: probe aCHRDL2 binding to arrayed compounds – biochemical, biotinylated probe, 635/667 nm fluorescence, primary screen (AID 1100). The following applies: small-molecule microarray, higher = more signal.
Experiment [4] is described as follows: change in splice reporter luminescence, either direction, cell-based, HEK293, spliceosome inhibition project, primary screen (AID 1101).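 Also: HEK293 cells carrying a splicing-competent luciferase reporter gene; test concentration not given here.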 The following applies: HEK293 splicing luciferase reporter, 24 h, higher = more signal, called active from +8 up or from −8 down.
Experiment [5] has as its target Fibroblast growth factor 10 (Homo sapiens) (UniProt O15520). Description: compounds binding fibroblast growth factor 10 – biochemical, small-molecule microarray, 635 nm fluorescence, primary screen (AID 1102). The following applies: FGF10 binding, fluorescence 635 nm, higher = more signal.
For experiment [6], the system named is glycogen synthase kinase-3 (GSK3A per assay name; protocol says GSK3B). Description: compounds binding glycogen synthase kinase-3 – biochemical, small-molecule microarray, 635 nm fluorescence, GSK3A, primary screen (AID 1103). Also: the record names both GSK3A and GSK3B. The following applies: fluorescence 635 nm, higher = more signal.
In experiment [7] the target is Epidermal growth factor receptor (Homo sapiens) (UniProt P00533). The experiment is described as follows: compounds binding epidermal growth factor receptor – biochemical, small-molecule microarray, 635 nm fluorescence, primary screen (AID 1104).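 Also: score merges 667 nm emission intensity with spot signal to noise over triplicate slides.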 The note with it: EGFR binding, higher = more signal.
Chain of Epidermal growth factor receptor (Homo sapiens) (P00533 whole entry, looked up): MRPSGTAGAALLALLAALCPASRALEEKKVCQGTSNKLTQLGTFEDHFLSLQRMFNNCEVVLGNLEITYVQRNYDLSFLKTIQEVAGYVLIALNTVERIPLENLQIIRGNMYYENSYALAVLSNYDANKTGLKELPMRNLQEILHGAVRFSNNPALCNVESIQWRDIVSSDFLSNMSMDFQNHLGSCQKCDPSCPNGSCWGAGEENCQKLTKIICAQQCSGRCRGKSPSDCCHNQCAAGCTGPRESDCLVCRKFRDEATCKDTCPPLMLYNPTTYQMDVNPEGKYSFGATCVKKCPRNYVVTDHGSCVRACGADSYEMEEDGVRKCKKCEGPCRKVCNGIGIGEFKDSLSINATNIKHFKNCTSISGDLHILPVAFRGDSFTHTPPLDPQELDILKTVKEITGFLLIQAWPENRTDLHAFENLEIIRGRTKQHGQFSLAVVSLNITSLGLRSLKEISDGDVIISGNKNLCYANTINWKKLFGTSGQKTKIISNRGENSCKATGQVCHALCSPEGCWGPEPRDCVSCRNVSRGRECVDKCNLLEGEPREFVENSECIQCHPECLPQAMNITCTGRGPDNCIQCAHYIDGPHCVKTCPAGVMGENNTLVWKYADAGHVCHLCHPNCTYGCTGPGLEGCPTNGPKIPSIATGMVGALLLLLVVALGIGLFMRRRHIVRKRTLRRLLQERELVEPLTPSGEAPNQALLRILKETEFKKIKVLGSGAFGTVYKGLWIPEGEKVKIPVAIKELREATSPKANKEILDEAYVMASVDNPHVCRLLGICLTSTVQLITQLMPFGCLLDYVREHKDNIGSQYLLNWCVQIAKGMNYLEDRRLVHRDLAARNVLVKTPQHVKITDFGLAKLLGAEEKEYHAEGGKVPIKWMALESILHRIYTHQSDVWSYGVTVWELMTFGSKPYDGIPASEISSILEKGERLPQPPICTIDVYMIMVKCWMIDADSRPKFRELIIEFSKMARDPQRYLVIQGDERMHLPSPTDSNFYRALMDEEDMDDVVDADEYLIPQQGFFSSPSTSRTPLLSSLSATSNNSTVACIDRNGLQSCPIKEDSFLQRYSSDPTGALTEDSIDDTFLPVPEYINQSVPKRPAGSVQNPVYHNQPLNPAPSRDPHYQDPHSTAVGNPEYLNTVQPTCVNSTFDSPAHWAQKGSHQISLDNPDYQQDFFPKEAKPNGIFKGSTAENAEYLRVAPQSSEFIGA
Experiment [8] deals with Follistatin-related protein 3 (Homo sapiens) (UniProt O95633). Description: compounds binding follistatin-related protein 3 – biochemical, small-molecule microarray, 635 nm fluorescence, primary screen (AID 1105).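 Also: score merges emission near 667 nm and signal to noise per printed spot across three slides.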 The following applies: FSTL3 binding, higher = more signal.
Chain of Follistatin-related protein 3 (Homo sapiens) (O95633 whole entry, looked up): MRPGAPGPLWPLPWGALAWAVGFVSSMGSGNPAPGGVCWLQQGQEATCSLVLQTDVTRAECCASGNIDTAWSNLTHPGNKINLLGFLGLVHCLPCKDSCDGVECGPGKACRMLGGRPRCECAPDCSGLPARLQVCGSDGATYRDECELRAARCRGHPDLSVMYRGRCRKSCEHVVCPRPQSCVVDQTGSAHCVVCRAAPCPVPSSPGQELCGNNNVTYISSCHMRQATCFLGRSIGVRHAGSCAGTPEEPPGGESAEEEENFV
For experiment [9], the target named is Dickkopf-related protein 1 (Homo sapiens) (UniProt O94907). Description: small molecules binding DKK1 protein – biochemical, small-molecule microarray, 635 nm fluorescence scan, primary screen (AID 1106).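 Also: score merges emission near 667 nm with signal to noise over three replicate slides.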 The note with it: higher = more signal.
Chain of Dickkopf-related protein 1 (Homo sapiens) (O94907 whole entry, looked up): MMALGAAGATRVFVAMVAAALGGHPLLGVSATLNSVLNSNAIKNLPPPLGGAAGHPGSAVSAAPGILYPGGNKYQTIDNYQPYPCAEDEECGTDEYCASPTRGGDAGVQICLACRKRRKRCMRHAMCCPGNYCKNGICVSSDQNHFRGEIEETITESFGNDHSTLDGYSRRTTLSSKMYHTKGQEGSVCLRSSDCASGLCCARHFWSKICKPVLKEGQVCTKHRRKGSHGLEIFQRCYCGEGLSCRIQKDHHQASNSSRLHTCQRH
The test system of experiment [10] is Inhibin beta A chain (activin A). The experiment is described as follows: small molecules binding activin A – biochemical, small-molecule microarray, 635 nm fluorescence scan, primary screen (AID 1107).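 Also: mouse activin A protein probed at 4.33 µg/mL on printed slides; score merges bound-protein fluorescence near 667 nm with spot signal-to-noise.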 The note with it: INHBA, higher = more signal.

Activity calls are given as the source filed them.

Chain of Fibroblast growth factor 10 (Homo sapiens) (O15520 whole entry, looked up): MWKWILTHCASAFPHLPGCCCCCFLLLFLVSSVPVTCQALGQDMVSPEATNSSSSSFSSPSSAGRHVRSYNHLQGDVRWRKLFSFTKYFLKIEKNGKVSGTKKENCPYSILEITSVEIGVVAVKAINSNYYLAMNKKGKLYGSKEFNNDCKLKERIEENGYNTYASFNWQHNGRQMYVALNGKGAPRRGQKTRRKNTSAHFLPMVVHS

For `CN1C(=O)C2C=CC(C(O)c3c(F)cccc3Cl)N(Nc3ccccc3)C2C1=O` (stereo not given), the composite z-score in experiment [1] is 1.54; in experiment [2], 0.308; in [3] it was 0.92; in experiment [5] it was 0.657; in experiment [6], -0.0475; in experiment [7], 0.257. Besides, the composite z-score in [8] was 0.71; in experiment [9], -0.534; in [10], 0.909. Moreover, in experiment [4], the z-score was 1.29 (inactive).
Turning to `COc1ccc([Si](C)(C)[C@H]2[C@H](CCn3cc([C@H](O)c4ccccc4)nn3)O[C@@]3(C(=O)N(Cc4ccc(N5CCOC5=O)cc4)c4ccccc43)[C@@H]2C)cc1`, the composite z-score in experiment [1] is -0.215; in [2], 0.555; in experiment [3] it was 0.282; in experiment [5] it was -1.23; in experiment [6], -2.18; in [7], -0.228. The values for the composite z-score in experiment [8], in experiment [9] and in [10] were -1.54, -0.958 and -0.794, respectively. For the same compound, the z-score in experiment [4] is -0.372 (inactive).
Consider `CCOC(=O)C[C@H]1[C@H](OC(=O)c2ccccc2-c2ccccc2)[C@@H](NC(=O)c2ccc3ccccc3n2)c2cc(OCCCO)ccc2N1C(=O)c1ccc2ccccc2n1`, for which the composite z-score is 0.638 in [1]; -0.267 in experiment [2]; -0.535 in experiment [3]; 0.611 in experiment [5]; 0.0214 in experiment [6]; 0.378 in experiment [7]. Besides, the composite z-score in [8] is 0.469; in [9], 0.452; in [10], -0.0055. Moreover, in experiment [4], the z-score is -1.19 (inactive).
Consider `CC(C)CN1C(=O)[C@@]2(Cc3ccccc31)c1ccccc1C(=O)N(Cc1ccccc1C(F)(F)F)[C@H]2c1ccc(CO)cc1`, for which the composite z-score is 0.957 in [1]; -0.0363 in experiment [2]; 0.223 in [3]; -0.621 in experiment [5]; -1.59 in experiment [6]; -0.478 in experiment [7]. In addition, the composite z-score in [8] is -0.676; in experiment [9], -1.05; in [10], 0.731. The z-score in [4] was -0.596 (inactive).
As for `C=CCOC(=O)[C@H]1[C@@H]2C(=O)O[C@@H](c3ccccc3)[C@@H](c3ccccc3)N2[C@@H](c2ccc(OCCOC(=O)[C@H]3C[C@H]4C(=O)N[C@@H](CCCC[N+](C)(C)C)C(=O)N4[C@H]3c3cccc(OCCO)c3)cc2)[C@]12C(=O)Nc1ccc(I)cc12`, the composite z-score in [1] was 1.1; in experiment [2], -0.179; in experiment [3] it was -0.0243; in [5] it was 0.809; in experiment [6], 0.701; in experiment [7], 0.335. Also, the composite z-score in experiment [8] came out at 0.376; in experiment [9], 0.763; in experiment [10] it was 0.111. Also, the z-score in [4] is 0.997 (inactive).
Take `C=C1C2CC3C(=C4C(CO[C@@H]4[C@H]4CCCN4S(=O)(=O)c4ccccc4[N+](=O)[O-])C4C(=O)N(C)C(=O)C34)CC2C(=O)N1C` (stereo not given in full): the composite z-score in [1] was 0.201; in experiment [2], -0.2; in experiment [3], -0.427; in [5] it was 0.475; in experiment [6] it was 0.0168; in experiment [7] it was -0.0553. Moreover, the composite z-score in [8] turned out to be 0.157; in experiment [9] it was 0.298; in experiment [10] it was 0.689. Also, the z-score in experiment [4] is 0.194 (inactive).
`COCCOC(=O)N1C(=O)[C@@]2(c3cc(C#CC4=CCCCC4)ccc31)[C@H](c1ccccc1OCCO)N1[C@H](c3ccccc3)[C@H](c3ccccc3)OC(=O)[C@H]1[C@@H]2C(=O)N1CCc2cc(OC)c(OC)cc2C1`: the composite z-score in [1] was 0.162; in experiment [2] it was -0.636; in experiment [3], -0.834; in [5], 0.848; in experiment [6], 1.18; in experiment [7], 0.733. Besides, the composite z-score in experiment [8] is 1.4; in [9], 0.356; in experiment [10], -0.244. Also, the z-score in [4] is -0.222 (inactive).
As for `COC(=O)[C@@]1(Cc2ccc(F)cc2)[C@H]2c3cc(C(=O)N4CCCC4)n(CCF)c3C[C@H]2CN1C(=O)c1ccccc1`, the composite z-score in [1] is 1.62; in experiment [2] it was 1.98; in experiment [3], 1.02; in [5], 0.876; in experiment [6], 0.306; in experiment [7], -0.0069. The composite z-score came out at 0.418 in experiment [8], 0.555 in [9] and 1.03 in experiment [10]. Also, the z-score in experiment [4] was -1.72 (inactive).
Consider `COc1ccc([Si](C)(C)[C@H]2[C@H](CCn3cc([C@H](O)c4ccccc4)nn3)O[C@@]3(C(=O)N(Cc4ccc(N5CCC5=O)cc4)c4ccccc43)[C@@H]2C)cc1`, for which the composite z-score in [1] is 0.995; in experiment [2] it was -0.185; in [3], -0.403; in experiment [5], 0.865; in experiment [6], 0.365; in [7], 0.631. The composite z-score came to 0.855 in experiment [8], 0.527 in experiment [9] and 0.862 in experiment [10]. Also, the z-score in experiment [4] is 0.0121 (inactive).
In the case of `COc1cc(OC)c(C(O)C2C=CC3C(=O)N(c4ccccc4)C(=O)C3N2Nc2ccc(C#N)cc2)cc1Br` (stereo not given), the composite z-score in [1] stood at 0.842; in [2], 1.56; in experiment [3], 1.4; in [5], 1.18; in [6], 0.687; in experiment [7], 0.763. Moreover, the composite z-score in [8] is 0.95; in experiment [9], -0.0884; in [10], 0.664. The z-score in [4] was 1.47 (inactive).
For `COCCOC(=O)N1C(=O)[C@@]2(c3ccccc31)[C@H](C(=O)N1CCN(c3ncccn3)CC1)[C@H]1C(=O)O[C@H](c3ccccc3)[C@H](c3ccccc3)N1[C@@H]2c1ccc(OCCO)cc1`, the composite z-score in experiment [1] came out at 1.02; in [2], 0.657; in experiment [3], 0.422; in experiment [5] it was 1.24; in experiment [6] it was 0.402; in experiment [7] it was 1. For the same compound, the composite z-score in experiment [8] came to 1.03; in [9], 0.286; in experiment [10], 0.252. In addition, in [4], the z-score is -0.471 (inactive).
As to `COc1ccc(C(O)C2C=CC3C(=O)N(C)C(=O)C3N2N2CCCCC2)cc1` (stereo not given), the composite z-score was found to be 1.23 in [1]; 0.297 in experiment [2]; 0.378 in experiment [3]; 0.632 in [5]; 1.09 in experiment [6]; 0.579 in experiment [7]. Further, the results for the composite z-score in experiment [8], in [9] and in experiment [10] were 0.306, 0.224 and 1.31, respectively. In [4], the z-score was 1.33 (inactive).
As for `O=C(NC1CC1)[C@@H]1c2ccccc2C(=O)N(Cc2ccccc2)[C@H]1c1ccc(CO)cc1`, the composite z-score in experiment [1] is 1.73; in [2], -0.474; in experiment [3] it was 0.211; in [5] it was 0.209; in experiment [6], 0.714; in experiment [7] it was -0.375. In addition, the composite z-score in experiment [8] was -0.298; in experiment [9] it was -0.551; in [10] it was 0.443. Also, the z-score in experiment [4] was 0.135 (inactive).
Regarding `CC(C)(C)OC(=O)CC[C@@]1(C(=O)O)N=C(c2ccc(OCCCO)cc2)O[C@@H]1c1ccccc1CN=[N+]=[N-]`, the composite z-score in experiment [1] was 1.16; in [2] it was 1; in experiment [3], 0.602; in [5], 0.0038; in experiment [6], 0.396; in experiment [7], -0.207. The results for the composite z-score in [8], in experiment [9] and in experiment [10] were -0.43, -0.689 and 1.08, respectively. Moreover, in experiment [4], the z-score was -0.326 (inactive).

Source of the values: PubChem BioAssay.
